Bioassay records: PubChem BioAssay, National Center for Advancing Translational Sciences (NCATS)
An excerpt weighted towards active compounds, which were near 3% of everything screened.
KDM5B inh = Primary screen for KDM5B Histone Demethylases FDH-coupled qHTS; AID 1347165, 2019; KDM5B demethylase, FDH-coupled NADH fluorescence (FDH is formaldehyde dehydrogenase); 2.6% of 220,000 active; Potency, µM (doses to about 57.7 µM), most hits filed as inhibitors; Lysine-specific demethylase 5B (Homo sapiens), Q9UGL1; note: potency is the fitted concentration of half-maximal effect; 0% is about no effect; nearly all actives have a fitted effect of over 70% in size
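KDM5BΔAP (200 nM final) in 50 mM HEPES pH 7.5, 0.01% Tween-20 was preincubated 10 min at RT with compound over a concentration range. Substrate mix (H3K4me3 12.5 µM, α-KG 25 µM, Fe²⁺, ascorbate, NAD⁺, FDH) was added, and NADH fluorescence change over 30 min gave dose-response curves.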
IP6K1 inh = Primary qHTS assay for small molecule inhibitors of Inositol hexaphosphate kinase 1 (IP6K1) | IP6K1 kinase, ADP-Glo luminescence, 2 h; stronger effect = lower value | activity change, % (series mostly up to about 58 µM) | 0.81% of 140,000 active | AID 1645851, 2021; in the data active = activity change below about -25%; note: % is set by controls: 0 for no effect and ±100 for the full control effect
Target sequence (Q92551 whole entry, looked up): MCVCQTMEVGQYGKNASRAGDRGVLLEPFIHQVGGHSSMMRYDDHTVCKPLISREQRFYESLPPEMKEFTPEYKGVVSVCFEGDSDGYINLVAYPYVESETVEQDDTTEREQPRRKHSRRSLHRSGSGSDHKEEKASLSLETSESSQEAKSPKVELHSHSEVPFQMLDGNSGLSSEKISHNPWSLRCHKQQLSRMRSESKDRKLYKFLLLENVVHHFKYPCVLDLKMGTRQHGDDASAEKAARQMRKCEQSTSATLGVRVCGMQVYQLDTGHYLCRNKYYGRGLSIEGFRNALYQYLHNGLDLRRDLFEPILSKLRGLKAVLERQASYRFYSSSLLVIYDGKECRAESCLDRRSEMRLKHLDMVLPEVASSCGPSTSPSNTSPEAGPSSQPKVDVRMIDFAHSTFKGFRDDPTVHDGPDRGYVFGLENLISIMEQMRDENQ
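ADP-Glo luminescence measures ADP made by human IP6K1 during a 2 h RT reaction with ATP/IP6 (mix at 1.3 mM/130 uM); top library doses 57.5 and 19.1 uM final.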
SNCA viab count = GF-AFC viability counterscreen for inhibitors of alpha-synuclein gene (SNCA) expression; Potency, µM (doses to about 57.1 µM), for the others: at the top dose activity change, negative = cytotoxicity, most hits filed as cytotoxic; 0.12% of 150,000 active; HEK-293-SNCA-luc viability, GF-AFC fluorescence, 24 h;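 note: potency is the fitted concentration of half-maximal effect; 0% = DMSO-treated cells and -100% = medium-only wells without cells; nearly all actives have a fitted effect of over 30% in size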
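HEK-293-SNCA-luc cells (1500/well) plated 24 h, then exposed 24 h to a dilution series; GF-AFC added 30 min at 37C, fluorescence 405/540 nm; normalised to medium-only and DMSO wells, Hill fit.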
SNCA expr inh = Primary qHTS assay for inhibitors of alpha-synuclein gene (SNCA) expression; 0.17% of 140,000 active; Potency, µM (doses to about 57.2 µM), for inactives: at the highest dose activity change, negative = inhibition, most hits filed as inhibitors; AID 1671194, 2021; HEK-293 SNCA-luciferase knock-in, luminescence, 24 h;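 note: potency is the fitted concentration of half-maximal effect; plate controls were DMSO cells for no effect and cell-free wells for full effect; nearly all actives have a fitted effect of over 45% in size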
Starred values were filed as active, the others as inactive; i = inactive; ? = inconclusive; · = no result given; [ ] = another dose, or the depositor's remark. Unless noted, calls come from the whole dose curve; as a rule, active = well fitted curve in the direction sought with a large enough effect; inconclusive = small, poorly fitted or top-dose-only effect, or another doubt; inactive = no such curve, though single readings can be large; an effect the other way counts as inactive or inconclusive.

SMILES	KDM5B inh	IP6K1 inh	SNCA viab count	SNCA expr inh
Cn1ncc2c(C(=O)NCCc3ccc(Cl)cc3)cc(-c3ccc(Cl)cc3Cl)nc21	71µM*	-16	-14%	?
Cn1cccc1C(=O)N1CC(Oc2cccc(-c3nc(-c4ccccc4)no3)c2)C1	32µM*	0	-18%	1%
COCCN1Cc2nc(Nc3ccc(F)c(Cl)c3)ccc2OCC1=O	i	-13	-5%[87.6 µM]	-6%[87.6 µM]
CNC(=O)C1CCN(c2nc3ccccc3nc2C(F)(F)F)CC1	i	-20	-2%	15%
COc1ccccc1-c1ccnc(-c2nnc(C)n2CCN2CCOCC2)c1	40µM*	-7	0%[87.6 µM]	-8%[87.6 µM]
CNC(=O)c1cc(C2CC2)nc2onc(C3CCN(C(=O)c4ccc(C)cc4)C3)c12 (stereo not given)	·	-4	·	·
COc1ccccc1-c1nc2nccc(-c3cc4ccccc4o3)n2n1	25µM*	7	-28%	11%
Cc1cc(F)ccc1NC(=O)c1ccc2c(c1)n(Cc1cccc(F)c1)c(=O)c1ccnn12	i	-9	-8%	-24%
O=C(CCC1CCN(c2cc(NC3CC3)ncn2)CC1)NCc1cc(F)cc(F)c1	i	12	10%	4.5µM*
COc1ccc(-c2noc(-c3nc(Cc4ccccc4)no3)n2)cc1	32µM*	3	-3%	-13%
Cn1cnc2cc(-c3ccc(F)cc3)cc(C(=O)NCCN3CCOCC3)c21	?	54	-7%[87.6 µM]	16%[87.6 µM]
O=S1(=O)CCN(Cc2cn(C[C@H]3C[C@@H](NCc4cccnc4)[C@H](O)[C@@H]3O)nn2)CC1	?	10	-6%	-22%
CCN1CCN(C(=O)c2cn3cc(-c4ccc(C)cc4)sc3n2)CC1	·	5	-23%	138%
Cc1cn2nc(C(=O)N3CCSCC3)cc2c(N(C)Cc2ccccc2)n1	?	0	-10%	2%
CCc1noc(-c2cccn3c(CNC(=O)CCC4CCCC4)nnc23)n1	28µM*	-5	12%	11%
Cn1c(=O)c2c(nc(NCc3ccc(S(N)(=O)=O)cc3)n2Cc2ccccc2)n(C)c1=O	i	·	·	·
COc1ccc(COc2ccc(C#N)cc2OC)cc1F	i	·	·	·
CC(C)NC(=O)c1ccnc(-c2ccccc2S(=O)(=O)NC(C)(C)C)c1	i	-2	-22%	-3%
CN(C)c1nc2c(c(=O)[nH]1)CCN(Cc1ccc(F)cc1F)CC2	i	14	-10%	-25%
Cc1cc(C)c(CN2CCC3(Cc4ccccc4CNC3=O)C2)c(C)c1 (stereo not given)	i	-12	-19%	-13%
O=C(O)c1ccc(-c2nnc3ccc(NC(=O)C4CCC4)cn23)cc1	32µM*	-1	2%	149%
O=C(NC1CCN(c2nc3ncccc3o2)CC1)C1CCCC1	35µM*	9	-30%[87.6 µM]	25%[87.6 µM]
O=C(NCc1cccc(F)c1)C1CCCN(c2nc3ncccc3o2)C1 (stereo not given)	i	10	-1%[87.6 µM]	-19%[87.6 µM]
COc1ccc(-c2noc([C@@H]3C[C@H](NCc4cccc(C#N)c4)CN3C)n2)cc1	i	6	-21%[87.6 µM]	5%[87.6 µM]
CCc1ccc2oc(C(=O)NCC(c3ccc(C)o3)N3CCCCC3)cc(=O)c2c1 (stereo not given)	i	·	·	·
SMILES	KDM5B inh	IP6K1 inh	SNCA viab count	SNCA expr inh
O=C(NCc1ccc(N2CCCC2)cc1)C1CCCN(c2cnn(Cc3ccccc3)c(=O)c2)C1 (stereo not given)	i	19	-6%	-3%
Cc1ccc(C(=O)N[C@H]2C[C@@H](c3nc(-c4ccc5c(c4)OCO5)no3)N(C)C2)cc1	i	-7	-18%[87.6 µM]	23%[87.6 µM]
COc1ccc(CCC(=O)N2CCOc3ccc(N4CCCC4)cc3C2)cc1	·	8	-14%	?
O=C1Cc2c(-c3cccc(CO)c3)n[nH]c2CN1c1ccccc1	i	15	-11%[87.6 µM]	31%[87.6 µM]
O=C(Cc1c[nH]c2ncc(-c3ccccc3)cc12)NCc1ccncc1	28µM*	-15	2%[87.6 µM]	7%[87.6 µM]
COc1ccc(C(=O)N2CCc3c(nc4cc[nH]n4c3=O)C2)c(C)c1	28µM*	13	6%	2%
O=C(Cc1c[nH]c2ncc(-c3ccc(Oc4ccccc4)cc3)cc12)N1CCOCC1	40µM*	-7	?	25µM*
COCC(=O)N1CCN(CCCn2nc3n(c2=O)CCCC3)CC1	·	-10	·	·
COc1ccc(-c2nccn3cc(C(=O)NCc4cccnc4)nc23)cc1	20µM*	19	-22%	37%
COc1ccccc1C(=O)N1CC(Oc2cccc(-c3nc(-c4ccccc4)no3)c2)C1	22µM*	-3	-8%	162%
COc1ccc2cc(C(=O)N3CCc4nn(C)c(=O)n4CC3)[nH]c2c1	25µM*	-5	?	22%
COc1ccc(CN2CCOc3nc(-c4cccc(NC(C)=O)c4)ncc3C2=O)cc1	?	4	-2%[87.6 µM]	11%[87.6 µM]
COc1cc(-c2ccnc3nc(CC(C)C)nn23)cc(OC)c1OC	18µM*	-3	0%	7%
COc1cccc(-c2cc(-c3ccc(OC)nc3)c3cncn3c2)c1	32µM*	-20	-9%[87.6 µM]	6%[87.6 µM]
COCCNC(=O)c1cc(C2CC2)nc2c1c(C1CCNC1)nn2C (stereo not given)	89µM*	13	9%	2%
Cn1cc(C(=O)N2CC(Oc3ccc(-c4nc(-c5ccccc5)no4)cc3)C2)cn1	i	5	-2%	24%
Cc1cc(C)c([S+](=O)([O-])c2nnn3c2nc(N2CCOCC2)c2ccccc23)c(C)c1	?	-6	0%	-23%
CN(C)c1cccc(C(=O)NCC2CCN(c3cc(-c4ccccc4)[nH]n3)CC2)c1	25µM*	17	-1%	85%
COc1ccccc1CNC(=O)c1cc2c(N(C)Cc3ccccc3)nc(C)cn2n1	14µM*	14	-2%	0%
CCn1c(SCc2ccc(Cl)cc2Cl)nc2c1c(=O)n(C)c(=O)n2C	i	·	·	·
COc1ccc(-c2nccc3c(=O)cc(-c4cccnc4)oc23)cc1OC	i	-16	-15%[87.6 µM]	15%[87.6 µM]
O=C1NCCN2CC3(CCN(C(=O)c4ccco4)CC3)CC12 (stereo not given)	28µM*	-10	0%	-9%
Cc1cc(C)c(NC(=O)Cn2c(=O)n(Cc3ccc(C(=O)NCc4ccco4)cc3)c(=O)c3sccc32)c(C)c1	i	10	?	25µM*
N#Cc1cccc(-c2c(C(=O)NCc3ccc(Cl)cc3)nc3sccn23)c1	·	5	12%	0%
Cn1ccc2c(C(=O)NCc3cccnc3)nc(-c3ccccc3C#N)cc21	13µM*	-7	-19%[87.6 µM]	16%[87.6 µM]
COc1ccc(-c2cc(C(=O)NCC3CC3)c3c(C4CCNC4)noc3n2)cc1 (stereo not given)	79µM*	13	3%	-4%
Cc1ccccc1-c1cnc2[nH]cc(CC(=O)Nc3ccccc3)c2c1	35µM*	8	?	?
CC(=O)Oc1c(-c2ccc(NC(=O)c3ccco3)cc2)c(-c2cccc(F)c2)nn1-c1ccc(C)cc1	?	16	0%	6%
NC(=O)c1cccc(CN2CCCC23Cc2ccccc2N(C(=O)c2ccc(Cl)cc2)C3)c1 (stereo not given)	79µM*	-14	-12%	-9%
OCC1CN(c2ncccn2)CC12CCN(Cc1ccc3cc[nH]c3c1)CC2 (stereo not given)	28µM*	8	-20%	8%
